Reference: PubChem BioAssay (NCATS)
Results filed as inconclusive are left out. Calls of active or inactive are those of the source. Unless noted, calls follow the shape of the full dose curve.

How the values were obtained:
[1] = qHTS for Inhibitors of the Functional Ribonucleoprotein Complex (vRNP) of Lassa (LASV) Arenavirus: LASV Primary Screen - GLuc reporter signal (AID 1347082; calls by dose curve; tested in HEK293 reporter line; also: nearly all actives have a fitted effect of over 60% in size)
[2] = qHTS for Inhibitors of the Functional Ribonucleoprotein Complex (vRNP) of Lassa (LASV) Arenavirus: Viability assay - alamar blue signal for LASV Primary Screen (AID 1347083; calls by dose curve; tested in HEK293 reporter line; also: nearly all actives have a fitted effect of over 80% in size)
[3] = qHTS for Inhibitors of the Functional Ribonucleoprotein Complex (vRNP) of Lymphocytic Choriomeningitis Arenaviruses (LCMV): Viability assay - alamar blue signal for LCMV Primary Screen (AID 1347085; calls by dose curve; tested in HEK293 reporter line; also: nearly all actives have a fitted effect of over 80% in size)
[4] = target: Nucleoprotein (Lymphocytic choriomeningitis virus (strain Armstrong)) (UniProt P09992); experiment: qHTS for Inhibitors of the Functional Ribonucleoprotein Complex (vRNP) of Lymphocytic Choriomeningitis Arenaviruses (LCMV): LCMV Primary Screen - GLuc reporter signal (AID 1347086); also: nearly all actives have a fitted effect of over 70% in size
Nucleoprotein (Lymphocytic choriomeningitis virus (strain Armstrong)), sequence (P09992 whole entry, looked up): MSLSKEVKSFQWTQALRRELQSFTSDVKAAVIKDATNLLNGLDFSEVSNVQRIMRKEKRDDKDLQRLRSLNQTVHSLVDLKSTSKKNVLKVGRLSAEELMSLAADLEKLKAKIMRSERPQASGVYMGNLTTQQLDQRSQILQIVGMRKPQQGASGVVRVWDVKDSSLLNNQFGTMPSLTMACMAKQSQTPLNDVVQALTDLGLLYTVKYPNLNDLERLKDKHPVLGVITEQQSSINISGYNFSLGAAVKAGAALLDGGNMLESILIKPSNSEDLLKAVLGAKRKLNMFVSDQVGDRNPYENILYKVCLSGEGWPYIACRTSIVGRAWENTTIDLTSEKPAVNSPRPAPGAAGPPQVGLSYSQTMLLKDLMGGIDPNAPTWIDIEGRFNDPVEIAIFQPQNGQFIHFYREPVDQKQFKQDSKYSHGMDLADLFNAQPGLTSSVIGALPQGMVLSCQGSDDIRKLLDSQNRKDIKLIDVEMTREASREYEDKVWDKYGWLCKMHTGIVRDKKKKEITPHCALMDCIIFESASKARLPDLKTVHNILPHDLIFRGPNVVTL

Measured: Potency
Also: series mostly up to about 57 µM.

NC(=O)N1c2ccccc2C=Cc2ccccc21
inactive: [1] | [2] | [3] | [4]

CC(C)(C)NC[C@H](O)COc1nsnc1N1CCOCC1
inactive: [1] | [2] | [3] | [4]

FC1(F)C(F)(F)C(F)(F)C2(F)C(F)(F)C(F)(F)C(F)(F)C(F)(F)C2(F)C1(F)F (stereo not drawn)
inactive: [1] | [2] | [3] | [4]

CC(=O)OCC(=O)[C@@]1(OC(C)=O)[C@@H](C)C[C@H]2[C@@H]3C[C@H](F)C4=CC(=O)C=C[C@]4(C)[C@@]3(F)[C@@H](O)C[C@@]21C
inactive: [1] | [2] | [3] | [4]

CCCCC(CC)CNC(=O)CC(C)OC(=O)CCC(=O)O (stereo not drawn)
inactive: [1] | [2] | [3] | [4]

CC(C)C[C@H](NC(=O)CNC(=O)[C@H](Cc1ccc(O)cc1)NC(=O)[C@H](CO)NC(=O)[C@H](Cc1c[nH]c2ccccc12)NC(=O)[C@H](Cc1cnc[nH]1)NC(=O)[C@@H]1CCC(=O)N1)C(=O)N[C@@H](CCCN=C(N)N)C(=O)N1CCC[C@H]1C(=O)NCC(N)=O (stereo in doubt)
inactive: [1] | [2] | [3] | [4]

CCN1CCCC1CN (stereo not drawn)
inactive: [1] | [2] | [3] | [4]

CC(O)(P(=O)(O)O)P(=O)(O)O
inactive: [1] | [2] | [3] | [4]

CN[C@@H]1[C@H](O)[C@H](NC)[C@H]2O[C@@]3(O)C(=O)C[C@@H](C)O[C@H]3O[C@@H]2[C@H]1O
inactive: [1] | [2] | [3] | [4]

O=[N+]([O-])c1cncn1CCN1CCOCC1
inactive: [1] | [2] | [3] | [4]

CCNC(=O)/C=C/c1cccc(Br)c1
inactive: [1] | [2] | [3] | [4]

Clc1cccc(Cl)c1NC1=NCCN1
inactive: [1] | [2] | [3] | [4]

NNC(=O)c1ccncc1
inactive: [1] | [2] | [3] | [4]

O=C(CN1CCNCC1)NC1CCCCC1
inactive: [1] | [2] | [3] | [4]

CN=C(NC#N)Nc1ccc(C2=NNC(=O)CC2C)cc1 (stereo not drawn)
inactive: [1] | [2] | [3] | [4]

CO/N=C(/C(=O)N[C@@H]1C(=O)N2C(C(=O)OCOC(=O)C(C)(C)C)=C(C)CS[C@H]12)c1csc(N)n1
inactive: [1] | [2] | [3] | [4]

CN=C(NC#N)NCCSCc1nc[nH]c1C
inactive: [1] | [2] | [3] | [4]

CCOC(=O)/C=C(C)/C=C/C=C(C)/C=C/c1c(C)cc(OC)c(C)c1C
inactive: [1] | [2] | [3] | [4]

CNC[C@H](O)[C@@H](O)[C@H](O)[C@H](O)CO
inactive: [1] | [2] | [3] | [4]

NC1CCN(c2cccc(Cl)n2)CC1
inactive: [1] | [2] | [3] | [4]

CCN(CC)CC#CCOC(=O)C(O)(c1ccccc1)C1CCCCC1 (stereo not drawn)
inactive: [1] | [2] | [3] | [4]

O=C(O)c1ccccc1Nc1cccc(C(F)(F)F)c1
inactive: [1] | [2] | [3] | [4]

CC(=O)OC(C)OC(=O)C(C)c1ccc(-c2ccccc2)c(F)c1 (stereo not drawn)
inactive: [1] | [2] | [3] | [4]

C[C@@H](CN1CC(=O)NC(=O)C1)N1CC(=O)NC(=O)C1
inactive: [1] | [2] | [3] | [4]

CC(CCc1ccccc1)NCC(O)c1ccc(O)c(C(N)=O)c1 (stereo not drawn)
inactive: [1] | [2] | [3] | [4]

Clc1ccc2nsnc2c1NC1=NCCN1
inactive: [1] | [2] | [3] | [4]

CCOc1cc(CC(=O)N[C@@H](CC(C)C)c2ccccc2N2CCCCC2)ccc1C(=O)O
inactive: [1] | [2] | [3] | [4]

CC(C)c1ccc2oc3nc(N)c(C(=O)O)cc3c(=O)c2c1
inactive: [1] | [2] | [3] | [4]

CC(=O)Nc1ccc(CC(=O)O)cc1
inactive: [1] | [2] | [3] | [4]

CCOc1ccc(NC(=O)CC(C)O)cc1 (stereo not drawn)
inactive: [1] | [2] | [3] | [4]

CC(C(=O)O)c1ccc(C(=O)c2ccccc2)s1 (stereo not drawn)
inactive: [1] | [2] | [3] | [4]

O=C1CC[C@H](C(=O)N2CCCCC2)N1
inactive: [1] | [2] | [3] | [4]

CCCCCCCC(=O)[O-].CCCCCCCC(=O)[O-].[Zn+2]
inactive: [1] | [2] | [3] | [4]

O=C(O)c1cccnc1
inactive: [1] | [2] | [3] | [4]

Cc1cc(C)c(NC(=O)CN(CC(=O)O)CC(=O)O)c(C)c1Br
inactive: [1] | [2] | [3] | [4]

Cc1cc(NS(=O)(=O)c2ccc(N)cc2)nc(C)n1
inactive: [1] | [2] | [3] | [4]

C=CCc1ccc(O)c(OC)c1
inactive: [1] | [2] | [3] | [4]
